This note sets out measurements from PubChem BioAssay.

Experiment [1] can be described thus: small molecules captured by biotinylated probe aFSTL3 – biochemical, small-molecule microarray, fluorescence 635/667, stem cell growth factor project, primary screen (AID 1064).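 Also: measures binding of the biotinylated anti-FSTL3 antibody to printed compounds.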 Conditions: higher = more signal.
Experiment [2] is described as follows: binders from COS7 lysate, DM2A8 probe, primary screen, torsin A project, cell lysate, small-molecule microarray, fluorescence 635/667 (AID 1065). The conditions noted are these: higher = more signal, COS7 lysate expressing mutant human TOR1A.
A short description of experiment [3]: small molecules captured by biotinylated probe aFGF2 – biochemical, small-molecule microarray, fluorescence 635/667, stem cell growth factor project, primary screen (AID 1067).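 Also: measures binding of biotinylated aFGF2 protein to printed compounds on slides; z-score merges feature fluorescence and signal-to-noise across triplicate slides.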 Conditions: higher = more signal.
A short description of experiment [4]: small molecules captured by biotinylated probe aFGF10 – biochemical, small-molecule microarray, fluorescence 635/667, stem cell growth factor project, primary screen (AID 1071).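 Also: score merges 667 nm spot intensity and signal to noise from triplicate slides.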 The conditions noted are these: higher = more signal.
Experiment [5] addresses Neurogenic locus notch homolog protein 2 (Homo sapiens) (UniProt Q04721). In words: small molecules binding Notch2 protein – biochemical, small-molecule microarray, 635 nm fluorescence, stem cell growth factors, primary screen (AID 1073). The conditions noted are these: higher = more signal.
In experiment [6] the target is Pro-neuregulin-1, membrane-bound isoform (Homo sapiens) (UniProt Q02297). In words: small molecules binding neuregulin-1 protein – biochemical, small-molecule microarray, fluorescence 635/667, psychiatric disease protein project, primary screen (AID 1075).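 Also: score combines 667 nm spot fluorescence with signal to noise.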 Conditions: NRG1 binding, 635 nm fluorescence, higher = more signal.
Sequence of Pro-neuregulin-1, membrane-bound isoform (Homo sapiens) (Q02297 whole entry, looked up, the tested form may be a part, canonical isoform): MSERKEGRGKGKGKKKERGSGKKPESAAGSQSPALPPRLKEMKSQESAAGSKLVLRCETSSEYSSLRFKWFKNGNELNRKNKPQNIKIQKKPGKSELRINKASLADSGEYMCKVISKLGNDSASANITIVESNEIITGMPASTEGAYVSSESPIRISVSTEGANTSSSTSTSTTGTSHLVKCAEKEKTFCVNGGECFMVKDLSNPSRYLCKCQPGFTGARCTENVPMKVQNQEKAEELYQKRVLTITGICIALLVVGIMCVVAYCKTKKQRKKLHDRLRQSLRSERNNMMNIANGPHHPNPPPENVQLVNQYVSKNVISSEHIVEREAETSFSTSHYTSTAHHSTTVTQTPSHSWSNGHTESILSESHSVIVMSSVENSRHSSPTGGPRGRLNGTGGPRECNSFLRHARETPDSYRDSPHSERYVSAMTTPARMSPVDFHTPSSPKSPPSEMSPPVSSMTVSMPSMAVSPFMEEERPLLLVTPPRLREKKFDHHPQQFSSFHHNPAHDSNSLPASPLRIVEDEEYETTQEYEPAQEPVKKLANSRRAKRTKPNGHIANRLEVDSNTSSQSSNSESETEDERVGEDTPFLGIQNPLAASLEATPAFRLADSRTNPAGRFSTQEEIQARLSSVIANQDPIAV
Experiment [7] has as its system Neuregulin-1 EGF-like domain. In words: small molecules binding NRG1 EGF domain – biochemical, small-molecule microarray, 635 nm fluorescence, primary screen (AID 1081).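 Also: binding of the protein to compounds printed on small-molecule microarray slides.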 The conditions noted are these: higher = more signal.
Experiment [8] is described as follows: FRG1 expression reporter modulators in myotubes – cell-based, C2C12 myotubes, firefly/Renilla luciferase, luminescence, FRG1 inhibition for FSHD, primary screen (AID 1084). The conditions noted are these: FRG1 promoter luciferase, higher = more signal, called active from +8 up or from −8 down.
The nature of experiment [9]: small molecules captured by biotinylated probe aFST – biochemical, small-molecule microarray, fluorescence 635/667, stem cell growth factor project, primary screen (AID 1086).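 Also: score merges 667 nm fluorescence with signal-to-noise of each printed compound spot.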 The conditions noted are these: higher = more signal.
A short description of experiment [10]: binders of probe aHhip on microarray, primary screen, stem cell growth factor project, biochemical, small-molecule microarray, fluorescence 635/667 (AID 1087).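 Also: score merges spot fluorescence at 667nm with spot signal to noise ratio.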 Conditions: higher = more signal.
Experiment [11] has as its system PRMT1 (protein arginine N-methyltransferase 1). In words: small molecules binding arginine methyltransferase PRMT1 – biochemical, small-molecule microarray, 635 nm fluorescence, primary screen (AID 1088).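 Also: binding of Prmt1 protein to compounds spotted on small-molecule microarray slides.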 The conditions noted are these: higher = more signal.
Experiment [12] in a line: growth effects on S. cerevisiae YJM789 – YJM789 clinical isolate, OD600, 24 h, basal, primary screen (AID 1089).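 Also: growth of clinical yeast isolate S. cerevisiae YJM 789 seeded 1000 cells per well; test concentration not given here.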 Conditions: higher = more signal, called active from +8 up or from −8 down.
A short description of experiment [13]: S. pombe growth modifiers, basal conditions – strain 972, OD600, 24 h, no modulator, primary screen (AID 1090).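 Also: basal condition with compound alone and no growth modifier present; test concentration not given here.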 The conditions noted are these: S. pombe 972 growth, higher = more signal, called active from +8 up or from −8 down.
The nature of experiment [14]: budding yeast growth modifiers under rapamycin – strain BY4716, OD600, 96 h, primary screen (AID 1091). Also: test concentration not given here. The conditions noted are these: S. cerevisiae BY4716 + rapamycin, higher = more signal, called active from +8 up or from −8 down.
For experiment [15], the target named is Torsin-1A-interacting protein 2 (Homo sapiens) (UniProt Q8NFQ8). Nature of the experiment: small molecules binding lysate-expressed LULL1 – cell lysate, human LULL1 lysate, 635/667 nm fluorescence, primary screen (AID 1092).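 Also: score merges per-feature 667 nm fluorescence with signal-to-noise.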 The conditions noted are these: small-molecule microarray, hLULL1 lysate binding, 635 nm fluorescence; higher = more signal.
Sequence of Torsin-1A-interacting protein 2 (Homo sapiens) (Q8NFQ8 whole entry, looked up): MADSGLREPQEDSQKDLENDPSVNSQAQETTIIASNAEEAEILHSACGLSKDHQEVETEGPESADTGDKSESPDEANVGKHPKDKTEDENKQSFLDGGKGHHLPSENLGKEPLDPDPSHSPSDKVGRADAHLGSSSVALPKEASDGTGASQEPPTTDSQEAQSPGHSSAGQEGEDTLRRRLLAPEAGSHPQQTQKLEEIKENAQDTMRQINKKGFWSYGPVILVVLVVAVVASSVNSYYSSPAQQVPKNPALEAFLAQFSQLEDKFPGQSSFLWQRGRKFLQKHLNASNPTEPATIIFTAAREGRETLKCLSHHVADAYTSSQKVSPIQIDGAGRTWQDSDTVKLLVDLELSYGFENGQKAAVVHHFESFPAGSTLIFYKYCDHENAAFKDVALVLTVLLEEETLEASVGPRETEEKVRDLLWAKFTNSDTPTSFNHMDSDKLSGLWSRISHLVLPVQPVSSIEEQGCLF
A short description of experiment [16]: optical density change of DRC41 E. coli – strain DRC41, OD650, 24 h, E. coli filamentation project, primary screen (AID 1093).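 Also: MC1000 strain lacking acrAB efflux and sulA so SOS filamentation is blocked; test concentration not given here.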 Conditions: E. coli DRC41 growth, higher = more signal, called active from +8 up or from −8 down.
Experiment [17] in a line: probe aLefty2 binding to arrayed compounds – biochemical, biotinylated probe, 635/667 nm fluorescence, primary screen (AID 1094).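 Also: score merges spot fluorescence near 667 nm with spot signal-to-noise ratio.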 The conditions noted are these: small-molecule microarray, higher = more signal.
Experiment [18] relates to Noggin (protein binding on small-molecule microarray). Nature of the experiment: small molecules binding Noggin protein – biochemical, 635/667 nm fluorescence, primary screen (AID 1095).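 Also: score merges 667 nm feature fluorescence with signal to noise over triplicate slides.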 Conditions: 635 nm fluorescence, higher = more signal.
Experiment [19] deals with Neurogenic locus notch homolog protein 3 (Homo sapiens) (UniProt Q9UM47). Nature of the experiment: small molecules binding NOTCH3 protein – biochemical, 635/667 nm fluorescence, primary screen (AID 1096). The conditions noted are these: small-molecule microarray, 635 nm fluorescence, higher = more signal.
Sequence of Neurogenic locus notch homolog protein 3 (Homo sapiens) (Q9UM47 whole entry, looked up): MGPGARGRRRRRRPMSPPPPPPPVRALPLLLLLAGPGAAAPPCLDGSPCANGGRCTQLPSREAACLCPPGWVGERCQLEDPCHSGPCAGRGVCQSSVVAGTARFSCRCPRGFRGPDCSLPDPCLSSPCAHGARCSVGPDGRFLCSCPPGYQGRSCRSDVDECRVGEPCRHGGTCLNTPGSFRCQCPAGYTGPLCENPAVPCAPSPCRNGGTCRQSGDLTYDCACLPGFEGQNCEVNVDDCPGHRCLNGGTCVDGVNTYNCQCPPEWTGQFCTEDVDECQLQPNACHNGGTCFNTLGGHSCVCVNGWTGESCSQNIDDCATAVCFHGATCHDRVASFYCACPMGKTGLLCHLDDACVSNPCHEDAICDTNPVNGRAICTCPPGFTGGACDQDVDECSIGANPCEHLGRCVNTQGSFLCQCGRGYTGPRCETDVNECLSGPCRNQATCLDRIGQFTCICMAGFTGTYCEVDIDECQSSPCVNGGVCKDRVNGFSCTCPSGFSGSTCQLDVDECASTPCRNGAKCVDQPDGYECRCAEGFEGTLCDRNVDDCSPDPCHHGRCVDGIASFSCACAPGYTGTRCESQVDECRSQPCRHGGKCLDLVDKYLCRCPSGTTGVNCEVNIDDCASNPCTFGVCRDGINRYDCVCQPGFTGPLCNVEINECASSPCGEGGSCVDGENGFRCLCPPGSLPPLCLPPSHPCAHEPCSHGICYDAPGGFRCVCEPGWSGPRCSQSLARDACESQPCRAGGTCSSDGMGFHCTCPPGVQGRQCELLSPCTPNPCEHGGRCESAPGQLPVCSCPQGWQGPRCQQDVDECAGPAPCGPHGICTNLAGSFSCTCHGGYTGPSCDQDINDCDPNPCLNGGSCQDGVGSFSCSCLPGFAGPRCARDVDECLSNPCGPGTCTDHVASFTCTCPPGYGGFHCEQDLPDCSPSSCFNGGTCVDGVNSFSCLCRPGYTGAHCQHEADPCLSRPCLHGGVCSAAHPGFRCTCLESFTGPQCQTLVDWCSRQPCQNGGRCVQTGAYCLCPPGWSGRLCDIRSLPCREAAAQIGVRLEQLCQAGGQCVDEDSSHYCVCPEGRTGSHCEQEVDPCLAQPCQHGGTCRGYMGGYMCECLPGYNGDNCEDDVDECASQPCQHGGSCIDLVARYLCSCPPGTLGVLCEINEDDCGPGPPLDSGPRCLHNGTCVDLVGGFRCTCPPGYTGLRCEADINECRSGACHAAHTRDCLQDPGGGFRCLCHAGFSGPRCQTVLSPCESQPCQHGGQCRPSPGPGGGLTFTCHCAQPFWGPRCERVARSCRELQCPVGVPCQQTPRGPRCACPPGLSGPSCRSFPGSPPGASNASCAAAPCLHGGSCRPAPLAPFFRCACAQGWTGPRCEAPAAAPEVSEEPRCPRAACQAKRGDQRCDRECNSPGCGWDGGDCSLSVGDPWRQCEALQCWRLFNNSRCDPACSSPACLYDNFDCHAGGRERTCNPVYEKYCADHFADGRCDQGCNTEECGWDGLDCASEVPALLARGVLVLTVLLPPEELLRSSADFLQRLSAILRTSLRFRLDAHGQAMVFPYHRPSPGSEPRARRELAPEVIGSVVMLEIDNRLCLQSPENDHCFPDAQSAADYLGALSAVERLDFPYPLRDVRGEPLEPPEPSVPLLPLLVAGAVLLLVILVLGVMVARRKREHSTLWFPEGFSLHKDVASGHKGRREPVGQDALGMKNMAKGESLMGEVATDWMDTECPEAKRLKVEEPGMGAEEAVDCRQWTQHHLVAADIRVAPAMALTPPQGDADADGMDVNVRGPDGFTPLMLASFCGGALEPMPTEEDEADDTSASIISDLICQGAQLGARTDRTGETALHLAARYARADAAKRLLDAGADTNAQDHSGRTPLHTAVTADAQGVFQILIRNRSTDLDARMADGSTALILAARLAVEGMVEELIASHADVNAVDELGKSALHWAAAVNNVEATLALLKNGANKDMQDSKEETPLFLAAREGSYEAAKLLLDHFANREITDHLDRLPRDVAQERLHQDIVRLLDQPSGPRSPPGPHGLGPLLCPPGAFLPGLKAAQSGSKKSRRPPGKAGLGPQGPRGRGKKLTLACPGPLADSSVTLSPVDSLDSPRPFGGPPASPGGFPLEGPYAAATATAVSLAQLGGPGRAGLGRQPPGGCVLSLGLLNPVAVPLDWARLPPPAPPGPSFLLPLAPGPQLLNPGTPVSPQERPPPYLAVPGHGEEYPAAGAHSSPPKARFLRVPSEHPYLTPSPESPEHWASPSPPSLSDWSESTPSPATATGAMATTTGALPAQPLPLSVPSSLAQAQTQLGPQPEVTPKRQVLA
Experiment [20] is described as follows: probe aEGFR binding to arrayed compounds – biochemical, biotinylated probe, 635/667 nm fluorescence, primary screen (AID 1097).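 Also: probe is a biotinylated anti-EGFR antibody binding compounds printed on slides; score combines fluorescence near 667 nm and signal to noise of each spot.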 The conditions noted are these: small-molecule microarray, higher = more signal.

The source made the active and inactive calls.

In the case of `CCCC=C(CCC)[C@@H](NP(=O)(c1ccccc1)c1ccccc1)c1ccc(C(F)(F)F)cc1`, the composite z-score in experiment [1] was -0.176; in experiment [2], 0.158; in experiment [3], -0.0975; in experiment [4], 0.0842; in [5] it was 0.131; in experiment [6], 1.74. In addition, the composite z-score in experiment [7] came to 0.557; in [9] it was 0.237; in experiment [10], 0.0216; in experiment [11] it was 0.804; in experiment [15], 1.01; in [17], 0.0593. Also, the composite z-score is -0.13 in experiment [18], 0.11 in experiment [19] and 0.58 in experiment [20]. The z-score in [8] is 1.96 (inactive); in [12], -0.276 (inactive); in [13], 0.423 (inactive); in experiment [14], 0.0291 (inactive); in experiment [16], -0.159 (inactive).
For `O=C1NC(=O)C2C1C=CC(C(O)c1ccc(Br)cc1)N2Nc1ccccn1` (stereo not given), the composite z-score in [1] worked out at 0.253; in experiment [2] it was 0.156; in [3], 0.0969; in [4] it was 1.05; in [5], 1.39; in experiment [6], 1.8. Moreover, the composite z-score in experiment [7] is 0.95; in experiment [9], 0.331; in [10], -0.0296; in [11], 0.215; in [15], 1.18; in experiment [17], 0.119. Moreover, the composite z-score in experiment [18] came to 0.248; in [19], 0.63; in experiment [20], 0.315. Moreover, the z-score in [8] is -0.383 (inactive); in experiment [12] it was -1.26 (inactive); in experiment [13] it was 0.61 (inactive); in experiment [14] it was -0.683 (inactive); in [16], -0.931 (inactive).
As to `COc1ccc([Si](C)(C)[C@H]2[C@H](CC(=O)N3Cc4ccccc4C[C@H]3CO)O[C@@]3(C(=O)N(Cc4cccc(N5CCCCC5=O)c4)c4ccccc43)[C@@H]2C)cc1`, the composite z-score came out at 0.0111 in experiment [1]; 0.576 in experiment [2]; 0.085 in experiment [3]; 0.36 in experiment [4]; 0.246 in experiment [5]; 0.175 in experiment [6]. The composite z-score came out at 1.2 in experiment [7]; 0.342 in [9]; 0.0274 in experiment [10]; 1.29 in experiment [11]; 1.79 in experiment [15]; 0.02 in experiment [17]. For the same molecule, the composite z-score in experiment [18] was 1.02; in experiment [19], 1.09; in experiment [20] it was -0.0471. In addition, the z-score was -2.09 (inactive) in [8]; -2.19 (inactive) in [12]; 0.522 (inactive) in experiment [13]; 0.925 (inactive) in experiment [14]; -0.0352 (inactive) in experiment [16].
As for `CCOC(=CC(=O)OC)CC(O)c1cccc(Cl)c1` (stereo not given), the composite z-score in experiment [1] was 0.201; in [2], 0.071; in experiment [3] it was -0.0504; in experiment [4] it was -0.157; in [5] it was -0.124; in [6] it was 1.43. Also, the composite z-score is 1.37 in experiment [7]; -0.595 in [9]; -0.303 in [10]; 1.39 in experiment [11]; 2.4 in experiment [15]; -0.125 in experiment [17]. The values for the composite z-score in experiment [18], in [19] and in experiment [20] were -0.673, 0.27 and -0.128, respectively. For the same molecule, the z-score in experiment [8] is -3.65 (inactive); in [12] it was -4.05 (inactive); in [13] it was -7.01 (inactive); in [14] it was -1.53 (inactive); in experiment [16], 0.341 (inactive).
As to `CN(C)CCCNC(=O)[C@@H]1c2ccccc2C(=O)N(CC23CC4CC(CC(C4)C2)C3)[C@H]1c1ccc(CO)cc1`, the composite z-score in experiment [1] was -0.782; in experiment [2], 1.13; in [3], 0.0878; in [4] it was 0.837; in experiment [5], 1.28; in [6], 1.15. Moreover, the composite z-score is 1.39 in [7]; 0.445 in experiment [9]; -0.128 in [10]; 1.53 in experiment [11]; 3.24 in [15]; -0.227 in [17]. Further, the composite z-score in experiment [18] was 0.954; in experiment [19], 1.05; in experiment [20], -0.0801. Further, the z-score in experiment [8] is -1.92 (inactive); in experiment [12], -0.0129 (inactive); in experiment [13] it was -7.98 (inactive); in experiment [14], -2.06 (inactive); in experiment [16], 0.583 (inactive).
